# Results from PubChem BioAssay.
# Calls of active or inactive are those of the source.
# How the values were obtained:
# [1] = system: PRMT1 (protein arginine N-methyltransferase 1); experiment: PRMT1 binders on small-molecule microarrays, primary screen, biochemical, small-molecule microarray, 635 nm fluorescence (AID 1088); conditions: small-molecule microarray binding, higher = more signal;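 further: binding of Prmt1 protein to compounds spotted on small-molecule microarray slides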
# [2] = yeast growth modulation, basal conditions, primary screen, YJM789 clinical isolate, OD600, 24 h (AID 1089);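 further: growth of clinical yeast isolate S. cerevisiae YJM 789 seeded 1000 cells per well; test concentration not given here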; conditions: S. cerevisiae YJM789 growth, higher = more signal, called active from +8 up or from −8 down
# [3] = fission yeast growth modulation, primary screen, strain 972, OD600, 24 h, no modulator (AID 1090);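 further: basal condition with compound alone and no growth modifier present; test concentration not given here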; conditions: S. pombe 972 growth, higher = more signal, called active from +8 up or from −8 down
# [4] = S. cerevisiae growth modulation with rapamycin, primary screen, strain BY4716, OD600, 96 h (AID 1091); conditions: higher = more signal, called active from +8 up or from −8 down; further: test concentration not given here
# [5] = target: Torsin-1A-interacting protein 2 (Homo sapiens) (UniProt Q8NFQ8); experiment: LULL1 binders on small-molecule microarray, primary screen, cell lysate, human LULL1 lysate, 635/667 nm fluorescence (AID 1092); conditions: hLULL1 lysate binding, 635 nm fluorescence, higher = more signal;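 further: probe is lysate of COS7 cells overexpressing human LULL1; score merges per-feature 667 nm fluorescence with signal-to-noise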
# [6] = E. coli growth modulation, two-sided OD650, primary screen, E. coli filamentation project, strain DRC41, 24 h (AID 1093); conditions: OD650, 24 h, higher = more signal, called active from +8 up or from −8 down;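 further: MC1000 strain lacking acrAB efflux and sulA so SOS filamentation is blocked; test concentration not given here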
# [7] = small-molecule microarray binders of probe aLefty2, primary screen, biochemical, biotinylated probe, 635/667 nm fluorescence (AID 1094); conditions: higher = more signal;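 further: score merges spot fluorescence near 667 nm with spot signal-to-noise ratio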
# [8] = system: Noggin (protein binding on small-molecule microarray); experiment: Noggin binders on small-molecule microarray, primary screen, biochemical, 635/667 nm fluorescence (AID 1095); conditions: 635 nm fluorescence, higher = more signal;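 further: score merges 667 nm feature fluorescence with signal to noise over triplicate slides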
# [9] = target: Neurogenic locus notch homolog protein 3 (Homo sapiens) (UniProt Q9UM47); experiment: NOTCH3 binders on small-molecule microarray, primary screen, biochemical, 635/667 nm fluorescence (AID 1096); conditions: NOTCH3 binding, 635 nm fluorescence, higher = more signal
# [10] = small-molecule microarray binders of probe aEGFR, primary screen, biochemical, biotinylated probe, 635/667 nm fluorescence (AID 1097); conditions: higher = more signal;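 further: probe is a biotinylated anti-EGFR antibody binding compounds printed on slides; score combines fluorescence near 667 nm and signal to noise of each spot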
# [11] = system: Plasmodium falciparum Sir2 (PF13_0152, Sir2A); experiment: pfSir2 binders on small-molecule microarrays, primary screen, biochemical, small-molecule microarray, 635 nm fluorescence (AID 1098); conditions: small-molecule microarray binding, fluorescence 635 nm; higher = more signal;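 further: score merges spot fluorescence intensity with its signal-to-noise ratio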
# [12] = small-molecule microarray binders of probe aDKK1, primary screen, biochemical, biotinylated probe, 635/667 nm fluorescence (AID 1099); conditions: higher = more signal;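 further: score merges 667nm spot fluorescence with signal to noise across triplicate slides; reference of the scale not given here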
# [13] = small-molecule microarray binders of probe aCHRDL2, primary screen, biochemical, biotinylated probe, 635/667 nm fluorescence (AID 1100); conditions: higher = more signal
# [14] = splicing luciferase reporter signal modulators, primary screen, spliceosome inhibition project, cell-based, HEK293, splice +/- reporter (AID 1101); conditions: luminescence, 24 h, higher = more signal, called active from +8 up or from −8 down;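 further: HEK293 cells carrying a splicing-competent luciferase reporter gene; test concentration not given here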
# [15] = target: Fibroblast growth factor 10 (Homo sapiens) (UniProt O15520); experiment: FGF10 binders on small-molecule microarrays, primary screen, biochemical, small-molecule microarray, 635 nm fluorescence (AID 1102); conditions: FGF10 binding, fluorescence 635 nm, higher = more signal
# [16] = system: glycogen synthase kinase-3 (GSK3A per assay name; protocol says GSK3B); experiment: GSK3 binders on small-molecule microarrays, primary screen, biochemical, small-molecule microarray, 635 nm fluorescence, GSK3A (AID 1103); conditions: small-molecule microarray binding, fluorescence 635 nm; higher = more signal; further: the record names both GSK3A and GSK3B
# [17] = target: Epidermal growth factor receptor (Homo sapiens) (UniProt P00533); experiment: EGFR binders on small-molecule microarrays, primary screen, biochemical, small-molecule microarray, 635 nm fluorescence (AID 1104); conditions: EGFR binding, higher = more signal;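 further: score merges 667 nm emission intensity with spot signal to noise over triplicate slides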
# [18] = target: Follistatin-related protein 3 (Homo sapiens) (UniProt O95633); experiment: FSTL3 binders on small-molecule microarrays, primary screen, biochemical, small-molecule microarray, 635 nm fluorescence (AID 1105); conditions: FSTL3 binding, higher = more signal;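 further: score merges emission near 667 nm and signal to noise per printed spot across three slides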
# [19] = target: Dickkopf-related protein 1 (Homo sapiens) (UniProt O94907); experiment: DKK1 binders on small-molecule microarrays, primary screen, biochemical, small-molecule microarray, 635 nm fluorescence scan (AID 1106); conditions: DKK1 binding, higher = more signal;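 further: score merges emission near 667 nm with signal to noise over three replicate slides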
# [20] = system: Inhibin beta A chain (activin A); experiment: INHBA (activin A) binders on microarrays, primary screen, biochemical, small-molecule microarray, 635 nm fluorescence scan (AID 1107); conditions: small-molecule microarray binding, higher = more signal;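 further: mouse activin A protein probed at 4.33 µg/mL on printed slides; score merges bound-protein fluorescence near 667 nm with spot signal-to-noise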
# Chain of Torsin-1A-interacting protein 2 (Homo sapiens) (Q8NFQ8 whole entry, looked up): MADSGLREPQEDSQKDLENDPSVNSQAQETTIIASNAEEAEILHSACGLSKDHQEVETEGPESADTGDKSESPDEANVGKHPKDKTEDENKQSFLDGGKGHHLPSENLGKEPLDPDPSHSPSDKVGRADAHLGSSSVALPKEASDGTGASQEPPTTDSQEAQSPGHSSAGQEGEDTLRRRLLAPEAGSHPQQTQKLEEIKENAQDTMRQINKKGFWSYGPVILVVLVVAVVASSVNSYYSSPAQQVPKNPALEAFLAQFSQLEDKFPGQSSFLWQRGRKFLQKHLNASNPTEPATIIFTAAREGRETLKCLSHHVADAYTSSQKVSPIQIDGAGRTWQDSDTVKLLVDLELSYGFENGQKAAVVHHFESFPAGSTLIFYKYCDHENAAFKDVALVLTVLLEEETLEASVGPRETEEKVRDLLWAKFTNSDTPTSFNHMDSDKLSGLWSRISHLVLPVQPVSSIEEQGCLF
# Chain of Fibroblast growth factor 10 (Homo sapiens) (O15520 whole entry, looked up): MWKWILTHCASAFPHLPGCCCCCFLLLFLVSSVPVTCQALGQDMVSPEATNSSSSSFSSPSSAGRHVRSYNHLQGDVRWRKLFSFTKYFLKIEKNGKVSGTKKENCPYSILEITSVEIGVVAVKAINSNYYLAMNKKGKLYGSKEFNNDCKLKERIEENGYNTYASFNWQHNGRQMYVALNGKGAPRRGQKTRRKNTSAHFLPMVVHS
# Chain of Epidermal growth factor receptor (Homo sapiens) (P00533 whole entry, looked up): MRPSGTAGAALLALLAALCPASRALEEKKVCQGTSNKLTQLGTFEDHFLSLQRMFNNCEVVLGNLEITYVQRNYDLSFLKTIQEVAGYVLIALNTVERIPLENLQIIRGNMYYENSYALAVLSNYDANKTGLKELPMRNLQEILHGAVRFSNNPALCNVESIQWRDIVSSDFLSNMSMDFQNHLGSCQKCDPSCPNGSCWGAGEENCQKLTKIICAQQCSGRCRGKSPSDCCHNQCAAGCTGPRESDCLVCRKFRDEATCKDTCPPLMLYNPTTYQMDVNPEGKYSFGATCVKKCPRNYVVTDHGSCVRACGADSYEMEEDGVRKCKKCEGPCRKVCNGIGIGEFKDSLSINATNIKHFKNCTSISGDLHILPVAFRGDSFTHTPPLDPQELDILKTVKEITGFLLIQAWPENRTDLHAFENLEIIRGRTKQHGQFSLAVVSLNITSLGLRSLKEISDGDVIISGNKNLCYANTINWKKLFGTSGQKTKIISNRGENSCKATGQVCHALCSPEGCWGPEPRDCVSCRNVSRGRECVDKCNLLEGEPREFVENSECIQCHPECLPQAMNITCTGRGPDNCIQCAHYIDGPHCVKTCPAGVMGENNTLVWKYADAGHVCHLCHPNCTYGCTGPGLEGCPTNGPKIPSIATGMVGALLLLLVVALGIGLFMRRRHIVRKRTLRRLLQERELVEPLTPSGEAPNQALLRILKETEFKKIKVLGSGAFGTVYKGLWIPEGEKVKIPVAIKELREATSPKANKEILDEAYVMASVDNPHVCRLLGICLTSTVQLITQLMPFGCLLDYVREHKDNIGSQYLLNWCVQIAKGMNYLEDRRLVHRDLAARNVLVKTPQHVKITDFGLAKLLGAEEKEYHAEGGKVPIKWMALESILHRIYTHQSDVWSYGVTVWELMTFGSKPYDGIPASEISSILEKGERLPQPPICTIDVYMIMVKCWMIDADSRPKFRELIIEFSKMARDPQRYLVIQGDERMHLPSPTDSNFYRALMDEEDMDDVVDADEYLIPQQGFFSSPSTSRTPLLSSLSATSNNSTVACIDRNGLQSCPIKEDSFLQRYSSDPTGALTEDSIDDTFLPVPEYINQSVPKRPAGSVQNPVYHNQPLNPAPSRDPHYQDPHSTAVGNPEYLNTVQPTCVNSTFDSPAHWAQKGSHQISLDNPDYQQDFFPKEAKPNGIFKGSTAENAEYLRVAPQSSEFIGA
# Chain of Dickkopf-related protein 1 (Homo sapiens) (O94907 whole entry, looked up): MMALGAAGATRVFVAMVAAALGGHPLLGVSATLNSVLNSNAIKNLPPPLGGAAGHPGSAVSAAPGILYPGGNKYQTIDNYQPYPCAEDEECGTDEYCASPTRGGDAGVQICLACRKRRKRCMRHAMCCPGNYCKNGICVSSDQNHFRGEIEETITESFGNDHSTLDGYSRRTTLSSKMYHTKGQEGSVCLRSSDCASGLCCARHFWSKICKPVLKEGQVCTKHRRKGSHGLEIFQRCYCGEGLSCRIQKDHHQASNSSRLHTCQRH
# Chain of Neurogenic locus notch homolog protein 3 (Homo sapiens) (Q9UM47 whole entry, looked up): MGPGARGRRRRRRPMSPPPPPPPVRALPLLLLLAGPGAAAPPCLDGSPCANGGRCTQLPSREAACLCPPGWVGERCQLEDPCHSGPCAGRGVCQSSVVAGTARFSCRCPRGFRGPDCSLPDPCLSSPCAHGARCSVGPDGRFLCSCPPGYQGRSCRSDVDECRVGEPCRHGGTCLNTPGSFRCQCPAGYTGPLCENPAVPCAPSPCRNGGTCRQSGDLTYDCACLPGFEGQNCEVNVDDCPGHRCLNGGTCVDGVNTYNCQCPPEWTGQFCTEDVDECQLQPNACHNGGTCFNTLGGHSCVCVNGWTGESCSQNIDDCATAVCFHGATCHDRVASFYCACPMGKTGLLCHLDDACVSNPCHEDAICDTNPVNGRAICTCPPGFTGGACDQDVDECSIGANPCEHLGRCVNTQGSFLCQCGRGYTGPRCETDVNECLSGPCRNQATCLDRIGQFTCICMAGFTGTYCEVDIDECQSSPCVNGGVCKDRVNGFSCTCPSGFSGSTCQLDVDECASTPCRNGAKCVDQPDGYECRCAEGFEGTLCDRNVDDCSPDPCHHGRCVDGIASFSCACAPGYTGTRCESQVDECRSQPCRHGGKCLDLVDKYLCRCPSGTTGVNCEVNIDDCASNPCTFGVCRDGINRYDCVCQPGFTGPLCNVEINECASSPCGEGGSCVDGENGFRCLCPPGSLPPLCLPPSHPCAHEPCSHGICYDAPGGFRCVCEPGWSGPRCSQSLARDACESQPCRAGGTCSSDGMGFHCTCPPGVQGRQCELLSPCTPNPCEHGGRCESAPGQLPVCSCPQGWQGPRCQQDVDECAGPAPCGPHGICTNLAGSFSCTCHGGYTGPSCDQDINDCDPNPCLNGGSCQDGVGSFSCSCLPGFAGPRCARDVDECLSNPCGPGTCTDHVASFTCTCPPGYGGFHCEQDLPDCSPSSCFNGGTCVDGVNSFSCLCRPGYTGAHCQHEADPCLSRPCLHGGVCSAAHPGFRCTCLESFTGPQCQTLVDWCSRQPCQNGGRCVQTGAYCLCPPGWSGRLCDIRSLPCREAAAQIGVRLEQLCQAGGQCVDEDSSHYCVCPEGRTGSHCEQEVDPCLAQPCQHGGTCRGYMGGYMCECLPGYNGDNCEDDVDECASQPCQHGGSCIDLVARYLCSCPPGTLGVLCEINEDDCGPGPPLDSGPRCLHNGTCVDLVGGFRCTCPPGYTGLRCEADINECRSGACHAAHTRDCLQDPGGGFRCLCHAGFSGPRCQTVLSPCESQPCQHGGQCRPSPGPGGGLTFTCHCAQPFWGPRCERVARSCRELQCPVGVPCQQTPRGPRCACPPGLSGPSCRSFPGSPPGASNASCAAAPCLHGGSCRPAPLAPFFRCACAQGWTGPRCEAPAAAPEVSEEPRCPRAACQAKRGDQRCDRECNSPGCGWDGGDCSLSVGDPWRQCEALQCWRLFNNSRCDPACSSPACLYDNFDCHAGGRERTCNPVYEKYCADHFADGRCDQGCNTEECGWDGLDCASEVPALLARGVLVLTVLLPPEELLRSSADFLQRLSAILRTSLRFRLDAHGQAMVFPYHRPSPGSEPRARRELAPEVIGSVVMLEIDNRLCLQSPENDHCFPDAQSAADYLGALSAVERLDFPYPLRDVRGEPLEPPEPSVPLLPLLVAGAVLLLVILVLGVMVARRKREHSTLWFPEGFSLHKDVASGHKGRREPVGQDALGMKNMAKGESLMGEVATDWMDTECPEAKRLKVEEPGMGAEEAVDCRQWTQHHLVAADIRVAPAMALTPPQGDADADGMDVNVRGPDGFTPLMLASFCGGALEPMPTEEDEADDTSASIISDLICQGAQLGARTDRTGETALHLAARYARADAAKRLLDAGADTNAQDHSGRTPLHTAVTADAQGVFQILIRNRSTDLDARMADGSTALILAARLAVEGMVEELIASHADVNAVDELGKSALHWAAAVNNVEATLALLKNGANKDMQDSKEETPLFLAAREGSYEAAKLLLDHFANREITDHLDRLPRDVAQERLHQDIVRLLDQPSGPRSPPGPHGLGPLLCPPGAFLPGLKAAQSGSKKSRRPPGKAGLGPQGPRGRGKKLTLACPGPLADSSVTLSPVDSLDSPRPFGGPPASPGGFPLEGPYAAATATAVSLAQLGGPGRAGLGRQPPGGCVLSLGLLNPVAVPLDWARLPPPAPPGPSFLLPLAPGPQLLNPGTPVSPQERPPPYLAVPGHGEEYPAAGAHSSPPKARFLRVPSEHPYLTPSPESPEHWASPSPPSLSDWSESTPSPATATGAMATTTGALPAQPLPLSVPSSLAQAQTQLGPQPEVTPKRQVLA
# Chain of Follistatin-related protein 3 (Homo sapiens) (O95633 whole entry, looked up): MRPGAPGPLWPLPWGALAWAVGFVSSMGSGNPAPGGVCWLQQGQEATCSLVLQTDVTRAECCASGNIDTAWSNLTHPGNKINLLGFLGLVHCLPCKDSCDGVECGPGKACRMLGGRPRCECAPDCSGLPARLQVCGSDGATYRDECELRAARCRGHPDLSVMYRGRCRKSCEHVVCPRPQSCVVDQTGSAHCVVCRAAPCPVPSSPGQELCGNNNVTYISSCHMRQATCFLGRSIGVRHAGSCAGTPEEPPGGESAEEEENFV
Compound,composite z-score [1],z-score [2],z-score [3],z-score [4],composite z-score [5],z-score [6],composite z-score [7],composite z-score [8],composite z-score [9],composite z-score [10],composite z-score [11],composite z-score [12],composite z-score [13],z-score [14],composite z-score [15],composite z-score [16],composite z-score [17],composite z-score [18],composite z-score [19],composite z-score [20]
COc1ccc([Si](C)(C)[C@@H]2[C@@H](CC(=O)N3Cc4ccccc4C[C@H]3CO)O[C@]3(C(=O)N(Cc4cccc(N5CCC5=O)c4)c4ccccc43)[C@H]2C)cc1,1.55,0.0342 (inactive),0.589 (inactive),1.59 (inactive),1.95,-0.509 (inactive),-0.0963,0.954,0.87,0.0227,1.22,-0.0652,0.119,-0.432 (inactive),0.48,0.611,0.73,0.692,0.641,0.886
COCCOC(=O)N1C(=O)[C@@]2(c3cc(C#CCCO)ccc31)[C@H](c1ccc(O)cc1)N1[C@H](c3ccccc3)[C@H](c3ccccc3)OC(=O)[C@H]1[C@@H]2C(=O)N1CCN(c2ncccn2)CC1,1.53,0.356 (inactive),0.686 (inactive),1.6 (inactive),3.17,0.531 (inactive),0.837,1.58,1.01,-0.283,1.71,-0.365,-0.0062,-0.0232 (inactive),1.11,1.31,0.36,0.899,0.417,1.29
C[N+](C)(C)CCCCCCNC(=O)[C@H]1C[C@H]2C(=O)N[C@@H](Cc3ccccc3)C(=O)N2[C@H]1c1cccc(OCCO)c1,1.15,-0.776 (inactive),0.703 (inactive),-0.282 (inactive),3.05,-0.0145 (inactive),0.0028,1.13,0.953,-0.0152,1.65,-0.0429,0.0593,0.264 (inactive),0.985,1.23,0.227,1.09,0.707,0.279
CCOC(=O)C1=C[C@@H](C(C)C)N(S(=O)(=O)c2ccc(C)cc2)[C@H]1c1ccccc1F,1.58,-0.413 (inactive),1.51 (inactive),7.3 (inactive),2.8,-0.816 (inactive),0.142,0.351,1.06,0.0353,0.906,0.398,0.603,1.2 (inactive),0.668,0.791,0.6,0.965,0.336,0.442
COc1cc(CO)cc(I)c1O[C@H]1C=C(C(=O)NCCO)C[C@@H](N(C(=O)c2cc3ccccc3oc2=O)C2CCCCCC2)[C@@H]1O,-0.446,-0.13 (inactive),-1.59 (inactive),-1.26 (inactive),-0.188,1.86 (inactive),-0.198,0.437,0.383,-0.207,1.09,-0.28,-0.302,-1.33 (inactive),0.968,-0.314,0.338,0.348,0.306,-0.0101
COCCOC(=O)N1C(=O)[C@@]2(c3ccccc31)[C@H](C(=O)N1CCc3cc(OC)c(OC)cc3C1)[C@H]1C(=O)O[C@H](c3ccccc3)[C@H](c3ccccc3)N1[C@@H]2c1ccc(O)cc1,1.51,-0.654 (inactive),0.194 (inactive),1.8 (inactive),2.85,2.31 (inactive),0.206,1.39,0.806,0.0383,1.38,0.0664,0.299,0.251 (inactive),0.375,0.691,0.431,0.671,0.503,0.407
O=C1O[C@H](c2ccccc2)[C@H](c2ccccc2)N2[C@H]1[C@@H](C(=O)N1CCN(c3ncccn3)CC1)[C@]1(C(=O)Nc3ccc(C#CC4=CCCCC4)cc31)[C@H]2c1ccccc1OCCO,1.53,1.08 (inactive),0.759 (inactive),3.51 (inactive),2.65,0.071 (inactive),0.276,0.922,1.07,-0.0493,1.7,-0.14,0.259,-1.14 (inactive),1.02,1.3,0.645,1.31,0.71,1.08
C=CC[C@]1(C(N)=O)N=C(c2ccc(OCCCO)cc2)O[C@H]1c1ccccc1,0.243,-0.52 (inactive),-0.0257 (inactive),-0.953 (inactive),2.17,0.0588 (inactive),0.0493,0.201,-0.674,-0.165,1.3,0.351,1.11,0.27 (inactive),-0.304,-0.195,-1.03,-0.882,-0.539,1.08
CCCC[C@H]1C[C@@H]1[C@@H]1N(P(=O)(c2ccccc2)c2ccccc2)C[C@@](O)(c2ccccc2)CC12CC2,0.761,-0.841 (inactive),-7.02 (inactive),32.9 (active),3.06,-0.931 (inactive),0.356,-0.695,-0.317,0.0144,0.17,1.12,1.28,-0.644 (inactive),-0.295,0.0826,-0.678,0.21,-1.51,0.973
